T cruzi growth-1 – T. cruzi intracellular proliferation inhibitors, primary screen, cell-based, beta-gal Tulahuen parasites, NIH3T3 host, luminescence; T. cruzi beta-gal in NIH3T3, GalScreen luminescence, 90 h; inhibition, % at 8.34 µM; hit rate 5.9% among 77,000;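 active = mean inhibition above about 93%, with at least 55% of replicates each passing it, limit read from the data, passing the limit was not always enough; inconclusive = only one of those two conditions holds; inactive = neither condition holds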
Pf Dd2 growth – P. falciparum Dd2 growth inhibitors, primary screen, SYBR Green fluorescence, single dose replicates; hit rate 2.3% among 94,000; 72 h; hits give low values; activity change, % at 10 µM; in the data active = activity change below about -80%; inconclusive = no clear call, values can overlap the other calls
C diff HTS – C. difficile growth inhibitors, primary screen, HTS; Clostridium difficile clinical isolate growth, OD600, 24 h; hits give low values; growth activity, negative = inhibition, % at 16 µg/mL (by protocol); hit rate 0.25% among 86,000; AID 1259249, 2017;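 active = mean growth activity at or below -80% and every replicate also at or below -80%; inconclusive = mean at or below -80% but some replicate above -80%; inactive = mean growth activity above -80%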;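 note: 0% = DMSO wells and -100% = levofloxacin 16 µg/mL wells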
T cruzi growth-2 – T. cruzi intracellular proliferation inhibitors, confirmation, cell-based, NIH3T3 host, beta-gal parasite, luminescence, cherry-pick | T. cruzi beta-gal in NIH3T3, GalScreen luminescence, 90 h | inhibition, % at 8.35 µM | AID 651739, 2012 | hit rate 72% among 5,600 | shares compounds with T cruzi growth-1;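 active = mean replicate inhibition above about 95% and at least 55% of replicates individually reaching it, limit read from the data; inconclusive = only one of the two criteria is met; inactive = neither criterion is met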
T cruzi growth-3 – inhibitors of intracellular T. cruzi replication, confirmation, NIH3T3 host cells, beta-gal parasites, cherry-pick, set 2; shares compounds with T cruzi growth-1; T. cruzi beta-gal in NIH3T3, GalScreen luminescence, 90 h; inhibition, % at 2.09 µM; hit rate 21% among 5,600; AID 651740, 2012;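 active = mean inhibition above about 95%, with at least 55% of replicates also reaching it, limit read from the data; inconclusive = meets just one of the two conditions; inactive = meets neither condition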;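 note: plate controls were neutral control median for no effect and positive control median for full effect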
3T3 cytotox – cytotoxicity in mouse NIH/3T3 fibroblasts, confirmation, cytotoxicity control for T. cruzi proliferation inhibitor project, cell-based, cherry-pick, single point; hit rate 14% among 5,600; NIH/3T3 viability, CellTiter-Glo ATP luminescence, 90 h; shares compounds with T cruzi growth-1; AID 651742, 2012; cytotoxicity (signal decrease), % at 8.35 µM;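 active = mean signal decrease across replicates above about 35% based on untreated-well scatter, with enough replicates individually passing, limit read from the data; inconclusive = no rule stated though some were filed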;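 note: 0% = median of neutral control wells and 100% = median of positive control wells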
3T3 cytotox 2 – NIH/3T3 fibroblast cytotoxicity, confirmation, cytotoxicity control, cell-based, cherry-pick, single point, set 2; shares compounds with T cruzi growth-1; NIH/3T3 viability, CellTiter-Glo ATP luminescence, 90 h; inhibition, % at 24.9 µM; hit rate 56% among 5,600;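 active = mean loss of cell viability signal at or above a set limit, and enough replicates individually reaching it; inconclusive = meets only the mean limit or only the replicate share; inactive = meets neither condition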;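 note: 0% = median of neutral control wells and 100% = median of positive control wells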
Active calls of the source: *; ? = inconclusive; / = no result shown; + = active, no number. Most compounds without a hit are left out; they make up all but 6.8% or so of the library.

SMILES	T cruzi growth-1	Pf Dd2 growth	C diff HTS	T cruzi growth-2	T cruzi growth-3	3T3 cytotox	3T3 cytotox 2
C[C@@H]1CCCCO[C@H](CN(C)C(=O)Nc2ccccc2)[C@H](C)CN([C@H](C)CO)C(=O)c2cc(NC(=O)Cc3ccccc3)ccc2O1	29	-68	/	/	/	/	/
CC(C)c1cn(CC[C@@H]2CC[C@H](NC(=O)c3cccc(F)c3)[C@H](CO)O2)nn1	-16	13	/	/	/	/	/
COc1cccc(-c2ccc3c(c2)O[C@@H](CN(C)C(=O)C2CCCCC2)[C@H](C)CN([C@H](C)CO)S3(=O)=O)c1	105*	-69	0	96*	36	29	91*
C[C@H]1CN([C@@H](C)CO)C(=O)c2cccc(NS(=O)(=O)c3cccs3)c2O[C@@H]1CN(C)Cc1ccccc1	6	-9	-11	/	/	/	/
COc1cccc(-c2ccc([C@@H]3[C@@H](CO)N4CCCCN(C(=O)c5ccc(F)cc5)C[C@H]34)cc2)c1	79	-16	-9	/	/	/	/
C[C@H](CO)N1C[C@H](C)[C@@H](CN(C)C)OCc2cn(nn2)CCCC1=O	-107	-2	-2	/	/	/	/
CNC[C@@H]1Oc2c(NC(=O)c3cc(C)nn3C)cccc2C(=O)N([C@H](C)CO)C[C@H]1C	/	25	0	/	/	/	/
Cc1ccc(S(=O)(=O)N(C)C[C@H]2Oc3c(NC(=O)Nc4ccc5c(c4)OCO5)cccc3C(=O)N([C@@H](C)CO)C[C@H]2C)cc1	46	-45	-6	/	/	/	/
O=C(C[C@@H]1CC[C@@H]2[C@H](COC[C@@H](O)CN2Cc2cccc(Cl)c2)O1)Nc1nccs1	72	-42	-2	/	/	/	/
CCCNC(=O)[C@H]1[C@H](CO)[C@H]2Cn3c(cccc3=O)[C@@H]1N2C(=O)C1CCCC1	45	6	13	/	/	/	/
COc1ccccc1C#Cc1ccc2c(c1)O[C@H](CN(C)Cc1ccccc1)[C@@H](C)CN([C@H](C)CO)S2(=O)=O	114*	-77	4	99*	112*	-47	-16
CO[C@@H]1CN(C)C(=O)c2ccc(NC(=O)c3ccc(F)cc3)cc2OC[C@H](C)N(C(C)=O)C[C@H]1C	-9	5	/	/	/	/	/
CC(=O)N1[C@@H]2Cn3c(ccc(/C=C/c4ccccc4)c3=O)[C@H]1[C@@H](C(=O)N(C)C)[C@@H]2CO	+	/	17	68	-8	0	-3
C[C@@H]1CN([C@H](C)CO)C(=O)c2cc(NC(=O)c3ccccc3)ccc2O[C@@H](C)CCCCO[C@H]1CN(C)C(=O)Nc1ccc(C(F)(F)F)cc1	71	-18	-4	/	/	/	/
O=C(C[C@@H]1CC[C@H]2[C@@H](COC[C@H](O)CN2Cc2ccc(Oc3ccccc3)cc2)O1)N1CCOCC1	-2	-5	/	/	/	/	/
CC(C)CC#Cc1ccc2c(c1)O[C@@H](CN(C)C(=O)Cc1ccncc1)[C@@H](C)CN([C@H](C)CO)S2(=O)=O	84	?	4	/	/	/	/
N#C[C@@H]1[C@H](c2ccc(C#Cc3ccccc3F)cc2)[C@@H](CO)N1C(=O)C1CC1	99*	-7	-3	99*	43	6	43*
O=C(Nc1ccccc1F)N1CCCCN2[C@@H](CO)[C@H](c3ccc(C#Cc4ccccc4)cc3)[C@@H]2C1	95*	-78	0	?	115*	119*	104*
Cc1ccc(-c2ccc([C@H]3[C@H]4CN(C(=O)c5ccc(F)cc5)CCCCN4[C@H]3CO)cc2)cc1	102*	2	32	103*	32	16	103*
COc1ccc(NC(=O)N2CCCCN3[C@H](CO)[C@@H](c4ccc(C5=CCCCC5)cc4)[C@H]3C2)cc1	117*	-35	42	105*	90	29	105*
C[C@@H]1CN([C@@H](C)CO)C(=O)c2c(c3ccccc3n2C)-c2ccccc2CO[C@H]1CN(C)Cc1cccnc1	92	-28	-2	/	/	/	/
C[C@@H]1CN([C@@H](C)CO)S(=O)(=O)c2ccc(-c3ccncc3)cc2O[C@H]1CN(C)C	98*	11	2	97*	15	2	19
CCC(=O)N1CC2(C1)CN(Cc1ccc(Cl)cc1)[C@H](CO)c1[nH]c3cc(OC)ccc3c12	/	?	7	/	/	/	/
CC(C)C#Cc1ccc([C@H]2[C@@H](CO)N3CCCCN(C(=O)c4ccc5c(c4)OCO5)C[C@@H]23)cc1	99*	-1	-7	110*	106*	68*	50*
COc1ccc(S(=O)(=O)N(C)C[C@@H]2OCCCC[C@@H](C)Oc3ccc(NS(=O)(=O)c4ccc(Cl)cc4)cc3C(=O)N([C@H](C)CO)C[C@H]2C)cc1	/	-23	-12	/	/	/	/
SMILES	T cruzi growth-1	Pf Dd2 growth	C diff HTS	T cruzi growth-2	T cruzi growth-3	3T3 cytotox	3T3 cytotox 2
COc1ccccc1S(=O)(=O)N[C@@H]1C=C[C@@H](CC(=O)NCc2cc(F)cc(F)c2)O[C@@H]1CO	-18	13	/	/	/	/	/
CCCN1[C@@H]2c3ccc(-c4ccccc4F)c(=O)n3C[C@@H]2[C@@H](CO)[C@@H]1C(=O)NCC	98*	8	-7	21	-15	4	-6
CN1C(=O)c2cc(NC(=O)c3cccc(C(F)(F)F)c3)ccc2OC[C@@H]2O[C@@H](CC(=O)NCCN3CCCC3)CC[C@H]21	2	-15	-10	/	/	/	/
COc1cccc(NC(=O)N[C@@H]2C=C[C@H](CC(=O)N3CCN(C)CC3)O[C@@H]2CO)c1	/	7	0	/	/	/	/
O=C(c1ccccc1F)N1CC[C@@H]2[C@H](CO)Nc3ccc(C#Cc4ccc(F)cc4)cc3[C@@H]21	12	-17	-6	/	/	/	/
CC(C)CC#Cc1cnc2c(c1)C(=O)N([C@H](C)CO)C[C@@H](C)[C@@H](CN(C)C(=O)c1ccc(F)cc1)O2	19	-6	-2	/	/	/	/
CCCNC(=O)C[C@@H]1CC[C@H]2[C@H](COc3ccc(NC(=O)c4cscn4)cc3C(=O)N2C)O1	9	-1	-3	/	/	/	/

Source: PubChem BioAssay (Broad Institute)
